Where “and” joins values, the source holds several entries; their conditions need not be identical. Identical values can stand only once. Calls of active or inactive are those of the source. Rule as the data show it, unless noted: active = inhibition above about 80%; inactive = the rest.
What was measured:
[1] = tested on: Hepatitis C virus NS3 helicase; test: blockers of NS3h binding to ssDNA – biochemical, fluorescence polarization, LOPAC1280 library, primary screen (AID 687035; in the data active = inhibition above about 37%); conditions: Purified HCV NS3 helicase, Cy5-dT15 ssDNA binding fluorescence polarization; stronger effect = higher value; concentration not given here
[2] = compounds altering Cy5-DNA-NS3h complex signal – biochemical, LOPAC1280, artefact control for HCV NS3 helicase inhibitor project (AID 687037; call rule not given here); conditions: Cy5-DNA-NS3h complex fluorescence interference counterscreen
[3] = blockers of cellular phospholipid synthesis – cell-based, LOPAC library, screen 4, primary screen (AID 1347384; call rule not given here); conditions: animal cells, phospholipid biosynthesis inhibition screen; at 10 µM
[4] = galactose survival enhancers in mitochondrial complex I cybrids – cell-based, galactose medium, ATP luminescence, primary screen (AID 1645843;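 active = z-score of at least 1.8 in each of two replicates, scored against plate mean and spread of sample wells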;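 also: positive z means more ATP and so rescue of galactose-driven cybrid death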); conditions: complex I mutant cybrid cells, 72 h, stronger effect = higher value
[5] = P. berghei load reduction in hepatocytes – cell-based, HepG2, luciferase luminescence, HepG2 viability, primary screen (AID 624349; in the data active = parasite load remaining mostly below about 12%, no sharp cut-off; inactive = mostly above about 10%;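 also: 100% = mean of DMSO negative control wells on the same plate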); conditions: P. berghei liver stage in HepG2, luciferase luminescence, concentration not given here; parasite load remaining: stronger effect = lower value; viability: measured here: HepG2 viability without parasites
[6] = chitosan synthesis blockers in C. neoformans – flow cytometry, Cibacron Brilliant Red staining (AID 1347148; call rule not given here;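 also: compound exposure lasted three days at 37 degrees C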); conditions: Cryptococcus neoformans chitosan, stronger effect = lower value; at 10 µM unless noted
[7] = growth inhibition, single agents and combos, LFS_MB_1R, cell-based, cisplatin or BGB combos, synergistic combos for chromothripsis tumors (AID 1671452); conditions: LFS_MB_1R medulloblastoma cells, stronger effect = higher value;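 also: cells exposed for 96 hours before readout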
[8] = growth inhibition, single agents and combos, CRL2098, cell-based, BGB or cisplatin IC20 combos, synergistic combos for chromothripsis tumors (AID 1671454); conditions: CRL2098 osteosarcoma cells, drug combinations, stronger effect = higher value;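 also: cells exposed for 96 h before readout; 0% = vehicle DMSO and 100% = killing by high DMSO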
[9] = growth inhibition, single agents and combos, HD-MB03, cell-based, BGB or cisplatin IC20 combos, synergistic combos for chromothripsis tumors (AID 1671455; in the data active = inhibition above about 83%;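 also: 0% = vehicle DMSO and 100% = high DMSO as cytotoxic control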); conditions: HD-MB03 medulloblastoma cells, stronger effect = higher value
[10] = growth inhibition, single agents and combos, UWB1.289, cell-based, BGB or cisplatin combos, synergistic combos for chromothripsis tumors (AID 1671456); conditions: UWB1.289 ovarian carcinoma cells, stronger effect = higher value;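 also: cells exposed to compound for four days; 0% = vehicle DMSO and 100% = killing by high DMSO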
[11] = growth inhibition, single agents and combos, LFS_MB_2R, cell-based, cisplatin combos, synergistic combos for chromothripsis tumors (AID 1671457); conditions: LFS_MB_2R medulloblastoma cells, stronger effect = higher value;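 also: cells exposed to compound for four days before readout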
[12] = UWB1.289_BRCA1 ovarian cancer growth, cell-based, BGB or cisplatin combinations (AID 1671459); conditions: UWB1.289 BRCA1 ovarian carcinoma, drug combinations, stronger effect = higher value
[13] = drug combination toxicity in non-malignant astrocytes – cell-based, BGB or cisplatin IC20 combos, cytotoxicity control for chromothriptic childhood tumor combination screen (AID 1671460); conditions: Human astrocytes, viability inhibition, drug combinations, at 0.5 µM, stronger effect = higher value;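 also: cells exposed to compounds for 96 hours before viability readout; 0% = vehicle and 100% = killing control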
[14] = CRL1545 cell growth, single agent and combined, cisplatin and BGB IC20 combos (AID 1671464); conditions: CRL1545 osteosarcoma cells, stronger effect = higher value;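 also: cells exposed to compound for 96 hours before readout; 0% = vehicle DMSO and 100% = high DMSO killing control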
[15] = liver-stage malaria parasite load reduction – cell-based, known kinase inhibitor set, luminescence, hepatoma host viability (AID 624392; call rule not given here;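 also: infected cells incubated roughly two days before readout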); conditions: Plasmodium liver stage in hepatoma cells, luciferase luminescence, concentration not given here; liver cell % of control: measured here: host liver cell viability; parasite % of control: stronger effect = lower value
[16] = biological target: NAD(+) hydrolase SARM1 (Homo sapiens) (UniProt Q6SZW1); test: blocking NAD cleavage by SARM1 SAM-TIR – cell lysate, NAD-Glo luminescence (AID 1508614;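 active = compound whose remaining NAD level is above about 45 nM, limit read from the data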;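 also: higher remaining NAD means stronger inhibition of SARM1 NADase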); conditions: SAM-TIR HEK293T lysate NADase, at 1 µM, stronger effect = higher value
NAD(+) hydrolase SARM1 (Homo sapiens), sequence (Q6SZW1 whole entry, looked up): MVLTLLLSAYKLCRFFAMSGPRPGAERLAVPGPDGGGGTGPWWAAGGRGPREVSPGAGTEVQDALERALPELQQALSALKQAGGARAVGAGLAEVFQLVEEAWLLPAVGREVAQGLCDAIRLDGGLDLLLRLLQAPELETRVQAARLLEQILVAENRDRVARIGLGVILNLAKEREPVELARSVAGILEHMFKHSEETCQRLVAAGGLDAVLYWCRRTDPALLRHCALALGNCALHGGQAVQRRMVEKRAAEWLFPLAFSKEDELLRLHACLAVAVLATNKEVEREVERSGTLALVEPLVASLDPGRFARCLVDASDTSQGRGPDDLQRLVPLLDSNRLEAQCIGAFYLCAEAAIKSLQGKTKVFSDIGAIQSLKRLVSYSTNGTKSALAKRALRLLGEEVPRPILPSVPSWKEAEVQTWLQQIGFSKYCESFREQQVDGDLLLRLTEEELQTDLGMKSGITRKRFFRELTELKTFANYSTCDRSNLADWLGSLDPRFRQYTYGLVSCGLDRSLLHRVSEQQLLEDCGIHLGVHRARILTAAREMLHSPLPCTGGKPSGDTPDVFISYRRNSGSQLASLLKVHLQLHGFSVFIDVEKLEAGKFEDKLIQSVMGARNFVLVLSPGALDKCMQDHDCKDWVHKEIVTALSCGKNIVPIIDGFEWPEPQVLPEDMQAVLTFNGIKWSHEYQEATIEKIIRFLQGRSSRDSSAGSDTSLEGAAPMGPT

[17] = measured here: combination with BGB IC40, at 0.05 µM
[18] = measured here: combination with cisplatin, at 0.5 µM
[19] = measured here: combination with cisplatin, at 5 µM
[20] = measured here: combination with BGB at IC20, at 0.5 µM
[21] = measured here: combination with cisplatin at IC20, at 0.5 µM
[22] = measured here: combo with BGB at IC20, at 0.5 µM
[23] = measured here: combo with cisplatin at IC20, at 0.5 µM
[24] = measured here: inhibition with BGB combination, at 0.05 µM
[25] = measured here: inhibition with cisplatin combination, at 0.05 µM
[26] = BGB combination, concentration series, at 5 µM
[27] = cisplatin combination, concentration series, at 5 µM
[28] = measured here: combo with BGB IC20
[29] = measured here: combo with cisplatin IC20
[30] = measured here: with BGB IC20 combination, at 0.5 µM
[31] = measured here: with cisplatin IC20 combination, at 0.5 µM

## Cc1cccc(-c2[nH]c(C(C)(C)C)nc2-c2ccc3nccnc3c2)n1
[1]
  inhibition: -3% (inactive)
[2]
  fluorescence ratio (interference): 1 (inactive)
[3]
  outcome: inactive
[4]
  z-score: -1.01 (inactive)

## Cc1cccc(-c2[nH]c(C(C)(C)C)nc2-c2ccc3c(c2)OCO3)n1
[5]
  parasite load remaining: 33.2% (inactive)
  viability: 61.8%

## Cc1ccc2c(c1)C(=O)[C@]1(O)CCN(c3ccccc3)C1=N2
[6]
  fold fluorescence: 7.57 [at 171 µM] (inactive)

## O=C(c1cc(Cc2n[nH]c(=O)c3ccccc23)ccc1F)N1CCN(C(=O)C2CC2)CC1
[7]; at 0.5 µM
  inhibition: 0.5% (inactive) and -18.6% (inactive)
[7]; [17]
  inhibition: 4.09% and -28.6%
[7]; [18]
  inhibition: -5.89% and -28.2%
[7]; [19]
  inhibition: 10.2% and -13.4%
[8]; at 0.5 µM
  inhibition: -22.2% (inactive) and -52% (inactive)
[8]; [20]
  inhibition: -38.6% and -22.3%
[8]; [21]
  inhibition: 8.08% and -53.7%
[9]; at 0.5 µM
  inhibition: 0.63% (inactive) and 3.05% (inactive)
[9]; [22]
  inhibition: -2.67% and 1.02%
[9]; [23]
  inhibition: 5.32% and 12.9%
[10]; at 0.5 µM
  inhibition: 3.95% (inactive) and -1.88% (inactive)
[10]; [24]
  inhibition: -15.9% and -18%
[10]; [25]
  inhibition: -0.831% and -12.7%
[11]; at 0.5 µM
  inhibition: -13.1% (inactive) and -23.1% (inactive)
[11]; [18]
  inhibition: -6.19% and -20.5%
[11]; [19]
  inhibition: -14.1% and -19.5%
[12]; [26]
  inhibition: 15.2% and -17.7%
[12]; at 0.5 µM
  inhibition: 3.2% (inactive) and -8.35% (inactive)
[12]; [27]
  inhibition: 8.98% and -4%
[13]
  inhibition: 4.09% (inactive) and -6.96% (inactive)
[13]; [28]
  inhibition: 0.597% and -11.9%
[13]; [29]
  inhibition: 7.1% and 3.7%
[14]; at 0.5 µM
  inhibition: 11% (inactive) and 18.2% (inactive)
[14]; [30]
  inhibition: 2.64% and 8.45%
[14]; [31]
  inhibition: 15.2% and 23.1%
[14]; single agent, at 0.05 µM
  inhibition: 8.77% and 29.2%
[14]; single agent, at 5 µM
  inhibition: 44.7% and 52.9%

## Cc1cn(-c2cc(NC(=O)c3ccc(C)c(Nc4nccc(-c5cccnc5)n4)c3)cc(C(F)(F)F)c2)cn1
[15]
  liver cell % of control: 96.6% and 104% and 98.4%
  parasite % of control: 40.6% (inactive) and 49.1% (inactive) and 89.8% (inactive)

## CCC(=O)N1CCN(c2ccc(-n3c(=O)ccc4cnc5ccc(-c6cnc7ccccc7c6)cc5c43)cc2C(F)(F)F)CC1
[15]
  liver cell % of control: 56.3% and 62.9% and 78.1%

## CC#CCn1c(N2CCC[C@@H](N)C2)nc2c1c(=O)n(Cc1nc(C)c3ccccc3n1)c(=O)n2C
[16]
  remaining NAD: 10 nM (inactive)

## C[C@@H]1CN(CC(=O)Nc2ccc3c(c2)Cc2cccc(-c4cc(=O)cc(N5CCOCC5)o4)c2S3)C[C@H](C)O1
[7]; at 0.5 µM
  inhibition: -8.44% (inactive) and -21% (inactive)
[7]; [17]
  inhibition: 3.35% and -5.52%
[7]; [18]
  inhibition: -14.6% and -41.1%
[7]; [19]
  inhibition: -56% and -92.8%
[8]; at 0.5 µM
  inhibition: -44.4% (inactive) and -42.5% (inactive)
[8]; [20]
  inhibition: -21.5% and -30.1%
[8]; [21]
  inhibition: -75.7% and -79.9%
[9]; at 0.5 µM
  inhibition: -12% (inactive) and -9.56% (inactive)
[9]; [22]
  inhibition: -14.5% and -20%
[9]; [23]
  inhibition: -16.9% and 0.275%
[10]; at 0.5 µM
  inhibition: -15.2% (inactive) and 1.44% (inactive)
[10]; [24]
  inhibition: -5.12% and -6.06%
[10]; [25]
  inhibition: -21.5% and 20.1%
[11]; at 0.5 µM
  inhibition: -9.09% (inactive) and -22.8% (inactive)
[11]; [18]
  inhibition: -17.7% and -28.5%
[11]; [19]
  inhibition: 7.16% and -9%
[12]; [26]
  inhibition: -11.5% and 19.3%
[12]; at 0.5 µM
  inhibition: -16.3% (inactive) and -2.61% (inactive)
[12]; [27]
  inhibition: -2.71% and 10.4%
[13]
  inhibition: -26.1% (inactive) and -28.5% (inactive)
[13]; [28]
  inhibition: -42.3% and -37.5%
[13]; [29]
  inhibition: -29% and -44.1%
[14]; at 0.5 µM
  inhibition: 5.04% (inactive) and -9.72% (inactive)
[14]; [30]
  inhibition: 22% and -3.16%
[14]; [31]
  inhibition: -5.11% and -14.8%
[14]; single agent, at 0.05 µM
  inhibition: 7.16% and -18.1%
[14]; single agent, at 5 µM
  inhibition: -20.2% and -4.99%

## CC(=O)OC1C(C)OC(Oc2c(-c3ccc(O)cc3)oc3cc(O)cc(O)c3c2=O)C(O)C1OC(C)=O (configuration not stated)
[5]
  parasite load remaining: 29.8% (inactive)
  viability: 85%
